# Hits are enriched below; roughly 9.3% of the tested compounds scored in any of these assays.
# ELG1 DNA repair – inhibitors of ELG1-dependent DNA repair in HEK293T cells; Potency, µM (doses to about 46.1 µM), for inactives: at the top dose activity change, negative = inhibition, most hits filed as inhibitors; AID 504467; HEK293T ELG1-luciferase reporter, luminescence, 16 h; DNA damage induced by 5-fluorouridine; 330,000 tested, 2.3% active; note: % is set by controls: 0 for no effect and ±100 for the full control effect; nearly all actives have a fitted effect of over 55% in size
#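 Luminescence from the luciferase reporter, measured 30 min after ONE-Glo reagent at room temperature, was the read-out. Beforehand, 2,000 cells per well were exposed for 16 hr at 37 °C to 5-fluorouridine together with compound or vehicle.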
# FLuc counter – counter-screen for miR-21 project: firefly luciferase inhibitors or activators. P08659. purified FLuc, Km substrates, luminescence inhibition. Potency, µM (series often up to 57.5 µM), inactives show top-dose activity change, negative = inhibition, usual class: inhibitors. 360,000 tested, 6.9% active. AID 588342;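 note: plate controls were vehicle for no effect and reference inhibitor for full effect; nearly all actives have a fitted effect of over 55% in size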
# Target sequence (P08659 whole entry, looked up): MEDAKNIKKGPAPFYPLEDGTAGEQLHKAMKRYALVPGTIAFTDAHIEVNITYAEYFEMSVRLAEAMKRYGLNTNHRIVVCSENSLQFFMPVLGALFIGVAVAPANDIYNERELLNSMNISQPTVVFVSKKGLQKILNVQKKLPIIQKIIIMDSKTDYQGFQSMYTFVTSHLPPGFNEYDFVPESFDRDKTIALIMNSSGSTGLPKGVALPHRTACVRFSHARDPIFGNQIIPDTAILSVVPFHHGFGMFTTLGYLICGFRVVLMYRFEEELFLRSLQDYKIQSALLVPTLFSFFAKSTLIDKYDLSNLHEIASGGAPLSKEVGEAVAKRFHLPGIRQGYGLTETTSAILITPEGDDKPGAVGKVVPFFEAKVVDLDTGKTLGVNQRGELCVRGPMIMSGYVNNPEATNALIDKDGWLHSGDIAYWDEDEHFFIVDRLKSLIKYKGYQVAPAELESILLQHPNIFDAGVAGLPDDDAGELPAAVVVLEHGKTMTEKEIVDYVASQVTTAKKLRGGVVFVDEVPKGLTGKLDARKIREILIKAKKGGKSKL
#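 Purified P. pyralis luciferase (10nM final) with 10uM D-luciferin and 10uM ATP (Km levels) in 50mM Tris acetate pH 7.5, 10mM Mg acetate, 0.01% Tween-20, 0.05% BSA; qHTS 6-point titration, ~60 µM downward; luminescence read.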
# Rab9 promoter act – activators of Rab9 promoter; Huh7 Rab9 promoter-luciferase reporter, luminescence, 24 h; Potency, µM (titrated, usually from 9.22 µM), without a hit: at the top dose activation, negative = inhibition, actives largely listed as activators; 320,000 tested, 2.8% active; note: % of control where 0% means no effect; nearly all actives have a fitted effect of over 60% in size
#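 Promoter activation is measured as luciferase luminescence in Huh7 cells stably transfected with a Rab9 promoter–luciferase construct, following 24 h compound exposure at 37 °C and 10 min reagent incubation at ambient temperature.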
# ELG1 genotoxic – inducers of genotoxicity in HEK293T ELG1-luciferase cells; Potency, µM (top dose mostly 46 µM), inactives show at the highest dose activity change, positive = activation, actives largely listed as activators; 330,000 tested, 1.3% active; AID 504466; HEK293T ELG1-luciferase reporter, luminescence, 16 h; note: % of control where 0% means no effect; nearly all actives have a fitted effect of over 60% in size
#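 Genotoxic stress is detected as increased luminescence from luciferase-tagged ELG1 in HEK293T cells, measured with ONE-Glo after a 16 hr treatment at 37 °C.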
# SMN2 splice up – enhancers of SMN2 splice variant expression; 210,000 tested, 2.8% active; HEK293 SMN2-luciferase splicing reporter, luminescence, 30-36 h; Potency, µM (highest dose often 46.1 µM), without a hit: top-dose activity change, positive = activation, most hits filed as activators; note: % of control where 0% means no effect; nearly all actives have a fitted effect of over 55% in size
#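 HEK293 cells carry an SMN2 […]–luciferase reporter in which exon 7 inclusion puts luciferase in frame. Cells were plated 10-12 h before compound addition, then incubated 30-36 h at 37C. ONE-Glo luminescence was read; sodium butyrate at 4.5 mM final served as control.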
# NPC1 prom act – activators of NPC1 promoter; Huh7 NPC1 promoter luciferase reporter, 24 h; 320,000 tested, 2.4% active; Potency, µM (series often up to 9.22 µM), inactives show top-dose activation, hits mostly activators; AID 485313; note: % of control where 0% means no effect; nearly all actives have a fitted effect of over 60% in size
#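 Luminescence read-out of NPC1 promoter-driven luciferase in stably transfected Huh7 cells; compounds delivered in DMSO and left 24 h at 37C, 5% CO2, qHTS titration format.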
# Active calls of the source: *; u = inconclusive; x = not tested or not shown; [ ] = another dose, or the depositor's remark. Calls come from the whole dose curve; as a rule, active = well fitted curve in the direction sought with a large enough effect; inconclusive = small, poorly fitted or top-dose-only effect, or another doubt; inactive = no such curve, though single readings can be large; an effect the other way counts as inactive or inconclusive. Potency is the fitted concentration of half-maximal effect.
SMILES,ELG1 DNA repair,FLuc counter,Rab9 promoter act,ELG1 genotoxic,SMN2 splice up,NPC1 prom act
Cc1ccc(NC(=O)Cn2cc(C(=O)c3ccco3)c3ccccc32)cc1C,x,u,x,x,-8%,x
O=C(Nc1cccc(S(=O)(=O)N2CCCCC2)c1)c1cc(=O)[nH]c2ccccc12,26µM*,x,x,1%,x,x
CCOc1ccccc1NC(=O)C(C)N1C(=O)c2ccccc2S1(=O)=O (configuration not stated),u,1%,-2%,0%,x,0%
Cc1ccc(NS(=O)(=O)c2ccc3c(c2)NC(=O)CCS3)cc1C,-9%,-1%,-1%,-10%,x,-5%
COc1ccc(C(=O)Nc2ccc3nc(C)c(C)nc3c2)cc1,u,u,14%,8%,x,24%
O=C(Nc1ccc(F)cc1)c1ccc(Br)c(S(=O)(=O)N2CCOCC2)c1,15µM*,-8%,-12%,-3%,x,-2%
COc1ccc(-c2c[n+](CC(=O)OC3CC(C)CCC3C(C)C)c3n2CCC3)cc1 (configuration not stated),u,5%,-25%,-17%,-78%,-36%
CCCOc1cccc(C(=O)Nc2cccc3ncccc23)c1,-22%,-12%,7%,0%,x,4%
Nc1cc(C(=O)c2ccccc2)ccc1N1CCOCC1,u,17µM*,25%,6%,u,u
CCOc1cc(/C=N/NC(=O)C(C)Sc2ccccc2)ccc1O (configuration not stated),-3%,5%,-3%,-9%,-17%,-6%
O=C(NCc1ccc(Cl)cc1)c1cc(-c2cccs2)on1,0%,-1%,-1%,-2%,14%,1%
COc1ccc(/C=C/C(=O)Nc2ccc3c(c2)CCC3)cc1OC,-19%,19µM*,13%,0%,-36%,0%
C=CCNc1ncnc2c1cnn2-c1cccc(C)c1,u,4.8µM*,1.4µM*,2.9µM*,11µM*,2.5µM*
CCCC1(C)C(C#N)(C#N)C1(C#N)C#N,x,x,-44%[46.1 µM],x,x,-35%[46.1 µM]
COc1ccc(N=C2C(=O)Nc3ccc(C)c(Br)c32)cc1,7%,8.5µM*,-7%,3%,x,-4%
CCS(=O)(=O)c1ccc(-c2csc(-c3ccc(Cl)cc3)n2)c(Cl)c1Cl,18%,u,2%,18µM*,-6%,0%
CCc1c(C)sc(NC(=O)c2ccoc2C)c1C(N)=O,27%,11µM*,20%,8%,x,20%
COc1cccc(C2CC(c3c(-c4ccccc4)c4cc(Cl)ccc4[nH]c3=O)=NN2S(C)(=O)=O)c1OC (configuration not stated),23µM*,3%,-16%,-17%,17%,0%
Cc1ncoc1C(=O)Nc1nccs1,16%,0%,15%,2%,x,-2%
CC(C)OCCCNC(=O)CCCn1c(=O)[nH]c2ccsc2c1=O,x,-4%,x,x,3%,x
COc1ccc(-c2nn(-c3ccccc3)cc2C(N)=O)cc1OC,-23%,17µM*,2%,2%,x,9%
O=C(Nc1cccnc1)c1ccc(-c2ccc(Cl)cc2)o1,u,6µM*,u,9%,2%,u
Cc1occc1C(=O)N/N=C/c1cccnc1,u,-23%,10%,15%,16%,12%
CCOC(=O)c1c(C)nn(-c2ccc(NC(=O)CSCC(=O)O)cc2)c1C,1%,-3%,-5%,-4%,x,-2%
CCNC(=O)COC(=O)c1cc(C)nc2ccccc12,1%,0%,-5%,0%,3%,-7%
SMILES,ELG1 DNA repair,FLuc counter,Rab9 promoter act,ELG1 genotoxic,SMN2 splice up,NPC1 prom act
Cc1cccc(-c2noc(Cc3ccc(Cl)cc3)n2)c1,u,u,u,18µM*,u,28%
COc1ccccc1N1CCN(/N=C/C=C\c2ccco2)CC1,u,4.8µM*,2µM*,u,13µM*,1.1µM*
Cc1ccc(C)n1-c1ccc(-c2nnco2)cc1,16%,-16%,2%,10%,7%,0%
Cc1coc(C)c1C(=O)Nc1ccc2ccccc2c1,u,11µM*,2.8µM*,u,x,3.5µM*
O=C1ON=C(c2cccc([N+](=O)[O-])c2)/C1=C/c1ccc(O)cc1,u,17µM*,-8%,u,-10%,-2%
COc1ccc(C(=O)N2c3nc(-c4ccco4)nn3C3(CCCCC3)[C@@H]3CCCC[C@@H]32)cc1OC,x,0%,x,x,x,x
Cc1cccc(NC(=O)C(=O)C2C(=O)Nc3ccccc32)c1 (configuration not stated),9%,15µM*,18%,4%,x,21%
COc1cccc2[nH]c3c(N4CCCCC4)ncnc3c12,u,13µM*,10%,27%,4%,28%
Cc1cccc(-n2ncc(C(=O)N3CCN(Cc4ccccc4)CC3)c2C2CCN(C(=O)OC(C)(C)C)CC2)c1,x,6%,x,x,x,x
COc1ccccc1C(=O)NCC(=O)NCCCN1CCOCC1,11%,0%,1%,2%,x,0%
COc1ccc(-n2nc(C(=O)NCC(=O)N3CCN(c4ccccc4F)CC3)c3ccccc3c2=O)cc1OC,u,0.95µM*,28%,6%,x,u
COc1ccc(C(=O)NCCc2nnc3ccc(SCC(=O)Nc4ccccc4)nn23)cc1,u,3µM*,2.8µM*,u,x,1.6µM*
O=C1N/C(=N/N=C/c2ccc(O)cc2)SC1Cc1ccccc1 (configuration not stated),u,2.4µM*,1%,14%,x,2%
O=C(Cc1ccc2c(c1)OCO2)NN=Cc1ccc([N+](=O)[O-])o1,16µM*,x,x,-7%,x,x
COc1ccc2c(c1)OC/C(=C/c1ccc(OC)c(OC)c1)C2=O,x,x,x,x,-103%,x
O=C(NCc1ccco1)c1cc(-c2ccc(Cl)cc2)on1,u,-11%,u,16%,-11%,3.2µM*
CC1(C)OC(=O)C(=CNc2cccc(C(=O)O)c2)C(=O)O1,16%,15µM*,u,1%,0%,24%
C/C(=N\NC(=O)c1c(Br)c(C)nn1C)c1cccc(NC(=O)C2CCC2)c1,-8%,19µM*,-1%,0%,6%,0%
CCN(CC)S(=O)(=O)c1ccc(N2CCCCC2)c(NC(=O)/C=C/c2ccc(OC)c(OC)c2)c1,u,0%,-5%,1%,-2%,-6%
COc1ccccc1C(=O)CC(=O)c1ccccc1,u,13µM*,20%,u,x,u
